Screening results: PubChem, National Center for Advancing Translational Sciences (NCATS)
The list is not random: actives were taken first. Their share in the collection is about 2.4%.
ELG1 repair inh – inhibitors of ELG1-dependent DNA repair in HEK293T cells | HEK293T ELG1-luciferase reporter, luminescence, 16 h; DNA damage induced by 5-fluorouridine | Potency, µM (highest dose often 46.1 µM), for inactives: at the top dose activity change, negative = inhibition, usual class: inhibitors | 2.3% of 330,000 active | AID 504467; note: % is set by controls: 0 for no effect and ±100 for the full control effect; nearly all actives have a fitted effect of over 55% in size
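DMSO vehicle served as the neutral condition. Each well held 2,000 cells given 5-fluorouridine plus compound; after 16 hr at 37 °C/5% CO2, ONE-Glo was added and luciferase measured 30 min later.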
Rango dissoc inh – inhibition of RanGTP-driven Rango-importin beta dissociation; 0.071% of 340,000 active; Biochemical FRET Rango-importin beta, RanGTP-induced dissociation; Potency, µM (titrated, usually from 46.1 µM), inactives show at the highest dose activity change, negative = inhibition; calls by dose curve; note: % of control where 0% means no effect; nearly all actives have a fitted effect of over 45% in size
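Rango (0.1 uM)–importin beta (0.25 uM) complex; RanGTP-RCC1 trigger; 45 min RT; CFP/YFP FRET read.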
Tb PFK inh – blocks T. brucei phosphofructokinase; O15648; T. brucei PFK, ADP-Glo luminescence; Potency, µM (doses to about 57.5 µM), without a hit: at the top dose activity, negative = inhibition, usual class: inhibitors; 0.17% of 330,000 active;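 note: 0% = uninhibited 1x PFK enzyme wells and -100% = no-enzyme wells; nearly all actives have a fitted effect of over 60% in size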
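1.25 nM PFK with 0.5 mM F6P and 0.1 mM ATP in 0.1 M TEA pH 8.0, 5 mM MgCl2, incubated 45 min at room temperature; ADP measured by ADP-Glo luminescence; compounds titrated up to 57 uM.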
Rango-impB inh – inhibitors of Rango-importin beta complex formation; Q14974; Rango CFP/YFP FRET sensor + importin beta, 45 min; Potency, µM (doses to about 92.2 µM), inactives show top-dose inhibition of complex formation; 0.031% of 340,000 active; AID 540263; calls by dose curve;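 note: 0% = DMSO wells and 100% = buffer wells lacking importin beta; nearly all actives have a fitted effect of over 15% in size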
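Inhibition scored from the CFP 486 nm/YFP 530 nm FRET ratio 45 min after adding 0.125 microM importin beta to 50 nM Rango biosensor preincubated 5 min with compound (room temperature, PBS with DTT, Tween-20, BSA). No-importin wells as positive control.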
PKM2 act – increases activity of human pyruvate kinase M2. P14618. purified PKM2, Kinase-Glo ATP luminescence, activation; response scale: 0% is enzyme alone, no compound. Potency, µM (titrated, usually from 57.5 µM), inactives show top-dose activation, most hits filed as activators. 0.34% of 260,000 active; note: % is set by controls: 0 for no effect and ±100 for the full control effect; nearly all actives have a fitted effect of over 55% in size
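hPK-M2, >95% pure; 0.1 mM ADP / 0.5 mM PEP final; imidazole pH7.2 buffer w/ 7 mM MgCl2, 50 mM KCl; 1 h RT; Kinase-Glo lum. Intermediate enzyme activity for dual inhibitor/activator qHTS.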
PGK inhibitor – inhibitors of T. brucei phosphoglycerate kinase | Potency, µM (highest dose often 57.5 µM), without a hit: top-dose activity change, negative = inhibition, usual class: inhibitors | 0.043% of 380,000 active | PGK/GAPDH coupled, Kinase-Glo luminescence, 60 min; note: % is set by controls: 0 for no effect and ±100 for the full control effect; nearly all actives have a fitted effect of over 60% in size
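Luminescent ATP detection (Kinase-Glo Plus) follows a 60-minute room-temperature incubation, with wells lacking PGK as controls. Buffer: 100 mM TEA (pH 7.6), 5 mM MgCl2, 0.01% Tween-20. Coupling enzyme GAPDH (100 nM final) supplies unstable 1,3-BPG in-well.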
ELG1 FLuc counter – luciferase inhibition in cell-free luciferin readout for ELG1 hits. shares compounds with ELG1 repair inh. cell-free firefly luciferase luminescence counter-screen, ViewLux. Potency, µM (titrated, usually from 46.1 µM), for inactives: at the top dose activity change, negative = inhibition, usual class: inhibitors. 3% of 350 active; note: % is set by controls: 0 for no effect and ±100 for the full control effect
ELG1-Luc inh – human ELG1 repair inhibition, luciferase-tagged ELG1 confirmation; shares compounds with ELG1 repair inh; HEK293T ELG1-luciferase levels, luminescence; cells co-treated with 5-fluorouridine; Potency, µM (doses to about 46.1 µM), for inactives: at the top dose activity change, negative = inhibition, usual class: inhibitors; 68% of 670 active; note: % is set by controls: 0 for no effect and ±100 for the full control effect; nearly all actives have a fitted effect of over 55% in size
Target sequence (Q96QE3 whole entry, looked up): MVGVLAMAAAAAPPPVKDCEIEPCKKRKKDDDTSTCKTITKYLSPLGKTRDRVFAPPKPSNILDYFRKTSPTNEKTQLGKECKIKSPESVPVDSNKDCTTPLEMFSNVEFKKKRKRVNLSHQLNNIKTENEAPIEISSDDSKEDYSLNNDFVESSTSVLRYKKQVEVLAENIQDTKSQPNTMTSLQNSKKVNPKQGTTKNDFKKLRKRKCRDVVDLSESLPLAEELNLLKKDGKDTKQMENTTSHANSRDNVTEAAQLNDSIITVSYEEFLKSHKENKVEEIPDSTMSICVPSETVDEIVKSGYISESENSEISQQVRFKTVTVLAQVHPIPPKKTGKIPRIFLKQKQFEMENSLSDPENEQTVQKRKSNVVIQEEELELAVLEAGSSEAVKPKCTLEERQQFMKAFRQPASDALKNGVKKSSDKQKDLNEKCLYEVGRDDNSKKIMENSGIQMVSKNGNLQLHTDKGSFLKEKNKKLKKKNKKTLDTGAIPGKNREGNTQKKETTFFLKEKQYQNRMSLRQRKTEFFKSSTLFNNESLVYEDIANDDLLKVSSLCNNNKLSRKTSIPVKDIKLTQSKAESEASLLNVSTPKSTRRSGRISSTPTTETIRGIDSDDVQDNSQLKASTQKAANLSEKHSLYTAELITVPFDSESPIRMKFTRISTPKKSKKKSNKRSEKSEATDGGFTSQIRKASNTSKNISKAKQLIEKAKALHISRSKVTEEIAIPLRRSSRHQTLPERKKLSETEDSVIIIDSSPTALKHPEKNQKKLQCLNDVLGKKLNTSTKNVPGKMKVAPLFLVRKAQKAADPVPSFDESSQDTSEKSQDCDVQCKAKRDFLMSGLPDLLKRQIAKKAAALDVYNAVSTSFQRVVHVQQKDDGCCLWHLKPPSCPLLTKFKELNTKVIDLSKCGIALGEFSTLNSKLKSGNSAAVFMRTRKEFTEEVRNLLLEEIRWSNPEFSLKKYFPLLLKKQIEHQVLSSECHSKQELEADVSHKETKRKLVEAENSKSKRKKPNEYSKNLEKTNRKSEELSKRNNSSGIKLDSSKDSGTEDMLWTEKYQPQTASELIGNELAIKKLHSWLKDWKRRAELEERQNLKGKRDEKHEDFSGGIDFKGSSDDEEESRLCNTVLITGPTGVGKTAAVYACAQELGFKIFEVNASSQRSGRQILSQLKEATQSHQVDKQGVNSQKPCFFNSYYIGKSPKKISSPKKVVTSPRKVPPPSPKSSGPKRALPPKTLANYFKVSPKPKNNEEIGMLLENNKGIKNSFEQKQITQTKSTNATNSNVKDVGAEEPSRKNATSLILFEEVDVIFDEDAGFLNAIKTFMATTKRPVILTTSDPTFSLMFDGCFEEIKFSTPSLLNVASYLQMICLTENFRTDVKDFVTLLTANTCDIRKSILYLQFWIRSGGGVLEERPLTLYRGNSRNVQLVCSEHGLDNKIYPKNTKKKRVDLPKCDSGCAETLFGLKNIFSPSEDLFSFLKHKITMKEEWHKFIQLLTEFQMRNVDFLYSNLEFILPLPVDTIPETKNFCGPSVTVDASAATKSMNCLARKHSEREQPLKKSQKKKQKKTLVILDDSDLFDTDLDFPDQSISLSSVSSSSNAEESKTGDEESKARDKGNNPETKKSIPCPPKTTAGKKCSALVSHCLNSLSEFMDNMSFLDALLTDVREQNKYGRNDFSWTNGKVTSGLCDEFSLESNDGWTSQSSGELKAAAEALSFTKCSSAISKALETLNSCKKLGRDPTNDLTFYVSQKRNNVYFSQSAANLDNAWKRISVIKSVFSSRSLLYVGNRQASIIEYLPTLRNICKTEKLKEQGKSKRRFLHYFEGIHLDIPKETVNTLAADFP
ELG1-Luc MMS – MMS-stimulated human ELG1 repair inhibition, confirmed; AID 624249; Potency, µM (titrated, usually from 46.1 µM), for the others: at the top dose activity change, negative = inhibition, most hits filed as inhibitors; 53% of 670 active; shares compounds with ELG1 repair inh; HEK293T luciferase-tagged ELG1 level, MMS stimulated; note: % is set by controls: 0 for no effect and ±100 for the full control effect; nearly all actives have a fitted effect of over 60% in size
ELG1 5FU viab – confirmation of ELG1 repair inhibitors: viability with 5FU; 670 tested, under 10 active; shares compounds with ELG1 repair inh; cell viability with 5-FU, ELG1-dependent repair; Potency, µM (series often up to 46.1 µM), for inactives: at the highest dose activity change, negative = viability loss, usual class: cytotoxic;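 note: ELG1-luc HEK293T cells cotreated with 5-fluorouridine at 10 µM final; viability measured 16 h after compound addition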
ELG1 MMS cell – confirmation of ELG1 repair inhibitors: viability with MMS | 33% of 670 active | Potency, µM (doses to about 46.1 µM), without a hit: at the top dose activity change, negative = viability loss, actives largely listed as cytotoxic | Cell viability with MMS, ELG1-dependent DNA repair | shares compounds with ELG1 repair inh;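 note: ELG1-luc HEK293T cells co-treated with 10 µM MMS; viability read 16 h after compound addition; % is set by controls: 0 for no effect and ±100 for the full control effect; nearly all actives have a fitted effect of over 60% in size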
ELG1 unstim viab – unstimulated viability counter-screen for ELG1 repair hits | AID 624252 | Potency, µM (highest dose often 45.9 µM), for the others: at the top dose activity change, negative = loss of viability, most hits filed as cytotoxic | shares compounds with ELG1 repair inh | 8% of 900 active | cell viability counter-screen, unstimulated, luminescence;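 note: compound exposure lasted 16 hours before reading; % is set by controls: 0 for no effect and ±100 for the full control effect; nearly all actives have a fitted effect of over 55% in size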
FLuc enzyme – firefly luciferase inhibition counter-screen | shares compounds with ELG1 repair inh | purified firefly luciferase, luminescence counter-screen | Potency, µM (doses to about 57.5 µM), for the others: top-dose activity, negative = inhibition, actives largely listed as inhibitors | 10% of 350 active; note: % is set by controls: 0 for no effect and ±100 for the full control effect
An asterisk follows results filed as active; i = inactive; ? = inconclusive; . = no result given. Unless noted, calls come from the whole dose curve; as a rule, active = well fitted curve in the direction sought with a large enough effect; inconclusive = small, poorly fitted or top-dose-only effect, or another doubt; inactive = no such curve, though single readings can be large; an effect the other way counts as inactive or inconclusive. Potency is the fitted concentration of half-maximal effect.

SMILES | ELG1 repair inh | Rango dissoc inh | Tb PFK inh | Rango-impB inh | PKM2 act | PGK inhibitor | ELG1-Luc inh | ELG1-Luc MMS | ELG1 5FU viab | ELG1 MMS cell | ELG1 unstim viab | others
Fc1ccccc1-c1csc(=Nc2cccnc2)n1CC1CCCO1 (stereo not drawn) | ? | 0% | 1% | 2% | 9% | 1% | ? | 22µM* | 9% | 16µM* | ? | ELG1 FLuc counter=-12%;FLuc enzyme=-15%
CC1CCCCN1c1ncnc(N)c1[N+](=O)[O-] (stereo not drawn) | 3.3µM* | 6% | -3% | -2% | -4% | -4% | 7.1µM* | 14µM* | 2% | ? | 6%
Cc1ccc2c(c1)sc1nc(=O)n(-c3ccc(Cl)c(Cl)c3)c(=O)n12 | ? | 11% | -3% | -3% | 1% | -8% | . | . | . | . | -2% | ELG1 FLuc counter=7%;FLuc enzyme=-3%
CCN(CC)S(=O)(=O)c1ccc(NC(=O)c2ccc(N(C)S(C)(=O)=O)cc2)cc1 | 3.7µM* | 15% | 0% | 1% | 0% | -3% | ? | 0.79µM* | -1% | 1.1µM* | ?
Cc1ccccc1OCC(=O)Nc1ccc(C)c(S(=O)(=O)N2CCCCCC2)c1 | 1.3µM* | -11% | 12% | -4% | . | -11% | 28µM* | 6.3µM* | ? | 8.9µM* | -19%
CC(C)(C)c1ccc(OCc2ccc(C(=O)Nc3cccnc3)o2)cc1 | ? | 1% | -4% | -1% | 12% | -1% | . | . | . | . | .
Cc1ccc(-c2c[n+](Cc3ccc(Cl)cc3)c3n2CCC3)cc1 | 2.6µM* | 11% | ? | -5% | -5% | -8% | ? | 7.9µM* | -4% | 7.9µM* | 4µM* | ELG1 FLuc counter=-14%;FLuc enzyme=-10%
CCOc1ccc(C(C(=O)NC2CCCC2)N(C(=O)c2snc(C(N)=O)c2N)c2cccc(O)c2)cc1 (stereo not drawn) | 4.6µM* | -18% | 7% | ? | 3% | i | 2µM* | ? | ? | -8% | ?
O=c1nc2sc3ccccc3n2c(=O)n1-c1cccc(Cl)c1 | ? | 16% | -4% | 0% | -12% | 0% | . | . | . | . | -5% | ELG1 FLuc counter=82%;FLuc enzyme=-6%
CN(C(=O)CC1C(=O)NCCN1Cc1ccc(F)c(F)c1)C1CCCCC1 (stereo not drawn) | 10% | 10% | 0% | 1% | . | 3% | . | . | . | . | .
COCCCNc1nc2cc(OC)c(OC)cc2c2nc(-c3ccccc3)nn12 | 4.1µM* | 1% | -1% | -1% | . | -8% | 2.2µM* | ? | ? | -10% | ?
COc1cc(/C=N/Nc2nc(C)cc(C)n2)ccc1OC(=O)c1ccco1 | 14% | -5% | -1% | 3% | 0% | 1% | . | . | . | . | .
ICC[n+]1csc2ccccc21 | . | . | . | . | . | . | . | . | . | . | -1%
COc1ccccc1-n1c(C)c(C(C)=O)c2cc(O)ccc21 | 7% | 0% | 2% | 2% | -1% | 9% | . | . | . | . | .
O=C1CCc2cc(NS(=O)(=O)c3ccccc3)cc3c2N1CC3 | 28% | 13% | -2% | ? | . | 1% | . | . | . | . | 3% | ELG1 FLuc counter=26%;FLuc enzyme=1%
COC(=O)c1ccc2nc(NC(=O)C(C)(C)C)sc2c1 | ? | 0% | -2% | 8% | 1% | -4% | . | . | . | . | .
O=[N+]([O-])c1cccc(NC2=NCCC2)c1 | -12% | 2% | -3% | 2% | 2% | i | . | . | . | . | .
COc1cccc(CNC(=O)C(=O)NCC(c2ccco2)S(=O)(=O)c2cccs2)c1 (stereo not drawn) | . | . | . | . | . | -5% | . | . | . | . | .
COc1ccc(CCNc2nc(-c3cccnc3)nc3ccccc23)cc1OC | 2.6µM* | -2% | -7% | 1% | 6% | -5% | 3.2µM* | 13µM* | ? | ? | ? | ELG1 FLuc counter=14%;FLuc enzyme=?
COc1ccc(-c2cc(C(F)F)n3ncc(C(=O)Nc4cccc(S(=O)(=O)N5CCOCC5)c4)c3n2)cc1 | 3.7µM* | ? | 3% | ? | 3% | -6% | ? | 22% | 12% | -5% | -13%
Cc1ccc(C2/C(=C(/O)c3ccc4c(c3)CC(C)O4)C(=O)C(=O)N2CCCn2ccnc2)cc1 (stereo not drawn) | 13% | -12% | 0% | 3% | . | -2% | . | . | . | . | .
CCOC(=O)c1cc2cc(OC)ccc2[nH]1 | ? | 13% | -1% | -3% | -6% | -3% | . | . | . | . | .
CCCn1c(N2CCN(CC(=O)c3c(C)n(C)c4ccc(OC)cc34)CC2)nc2c1c(=O)[nH]c(=O)n2C | 1.5µM* | 1% | 0% | -5% | 0% | -4% | 3.5µM* | ? | ? | -18% | ? | ELG1 FLuc counter=-6%;FLuc enzyme=-15%
C=CCN1CCC(=O)C(C(=O)OCC)=C1C(=O)OCC | . | -1% | . | -3% | . | -10% | . | . | . | . | .
CC(C)CN(C(=O)CN1CCN(c2ccc([N+](=O)[O-])cc2)CC1)c1c(N)n(CC(C)C)c(=O)[nH]c1=O | 2% | 18% | -3% | 0% | -1% | -8% | . | . | . | . | .
O=C(Nc1nc(-c2ccccc2)cs1)C1CCCCN1S(=O)(=O)c1ccccc1 (stereo not drawn) | ? | -2% | -1% | -2% | -5% | . | . | . | . | . | .
